Compound activity from PubChem.
esBAF inh = inhibitors of esBAF chromatin remodeling in mouse ES cells. Bmi1-luciferase knock-in reporter, 24 h; 100% = twice the neutral-well signal. reporter increase, % at 12.5 µM. 350,000 compounds, 2% hits. AID 602393; in the data active means activation above about 40%; inconclusive means no clear call, values can overlap the other calls;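 further: 0% = median of the plate's neutral control wells and 100% = double that signal; a rise in the Bmi1 reporter signal indicates esBAF inhibition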
Vif imaging = inhibitors of HIV Vif | HEK293T cells, Vif self-association by quenched fluorescence, imaging, 24 h | inhibition, % at 7.49 µM | 340,000 compounds, 0.35% hits; in the data active means inhibition above about 50%, passing the limit was not always enough; inconclusive means no clear call, values can overlap the other calls; inactive means below about 31%
HSF1 activator = increases HSF-1 driven luciferase reporter signal; NIH3T3-HGL HSF-1 luciferase reporter, MG132, 8 h; 100% = twice DMSO control signal; activation, % at 9 µM; 300,000 compounds, 1.7% hits;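 active means mean replicate activation of at least 50% with a set share of replicates each reaching 50%; inconclusive means only one of those two conditions met; inactive means mean below 50% and too few replicates reaching it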;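 further: 0% = median of the neutral control wells and 100% = twice that signal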
HSF1 inh = HSF1 inhibition. NIH3T3-HGL HSE-luciferase, MG132-induced, luminescence 8 h; stronger effect = lower value. activity change, negative = inhibition, % at 7.5 µM (by protocol). 300,000 compounds, 0.77% hits. AID 2098;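 active means more than half of replicate wells show activity change below -50%, luminescence cut by over half; inconclusive means some wells, but at most half, below -50%; inactive means no replicate well below -50%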;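 further: luciferase reports HSF-1 transcriptional activity via heat shock element; 0% = median of DMSO wells and -100% = zero luminescence signal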
An asterisk follows results filed as active; ? = inconclusive; . = no result shown. Shown are actives, neighbours in structure and some others; about 3.4% of the full set was active somewhere.

SMILES	esBAF inh	Vif imaging	HSF1 activator	HSF1 inh
CCN(CCNC(=O)c1ccc(CSc2nc3ccncc3[nH]2)cc1)c1ccccc1	7	8	-5	-6
COc1ccc2[nH]c(=O)c(CN(Cc3cccs3)S(=O)(=O)c3c(C)ccc4nsnc34)cc2c1	17	-10	-69	-64*
Cc1nnc2ccc(-c3cccc(NS(=O)(=O)c4cc(F)ccc4F)c3)nn12	-3	71*	-18	1
O=C(Nc1ccc(NC(=S)NC(=O)c2ccccc2Cl)cc1)c1cccc(Cl)c1	5	4	56*	41
C[C@@H]1CCCCO[C@@H](CN(C)C)[C@@H](C)CN([C@@H](C)CO)C(=O)c2cc(NC(=O)C3CCCCC3)ccc2O1	-5	.	.	.
C/C(CC(=O)Nc1ccc(N(C)C)cc1)=N\NC(=O)c1ccccc1O	?	-10	13	-1
CO[C@H]1CN(C)C(=O)c2cc(NC(=O)Nc3cc(F)ccc3F)ccc2OC[C@@H](C)N(C)C[C@@H]1C	-2	.	.	.
CCC(CC)COC(=O)C1=C(C)NC(=O)NC1c1cc(OC)ccc1OC (configuration not stated)	-9	-2	70*	26
COc1ccc(/C=C/C(=O)c2cc(F)ccc2OC(=O)c2ccccc2OC)cc1OC	.	91*	69*	64
CCCn1ncc2c(Nc3ccc(C)c(C)c3)ncnc21	67*	9	43	17
Cc1ccccc1OCC(=O)NCCCNC(=O)c1cccnc1	-6	-5	56*	14
Cc1ccc(Cl)cc1NC(=O)C1COc2ccccc2O1 (configuration not stated)	17	10	-73	-64*
CN1CCN(CCc2nc3cc(NC(=O)c4ccco4)ccc3n2C)CC1	.	1	20	10
CCNC(=O)[C@H]1[C@H](CO)[C@H]2Cn3c(ccc(-c4ccccc4)c3=O)[C@H]2N1C(=O)C1CCC1	2	.	.	.
C[C@H](CO)N1C[C@H](C)[C@H](CN(C)S(=O)(=O)c2ccc(F)cc2)Oc2ccc(NS(=O)(=O)c3ccccc3)cc2CC1=O	2	.	.	.
C/C=C/c1cnc2c(c1)C(=O)N([C@H](C)CO)C[C@@H](C)[C@@H](CN(C)C(=O)C1CC1)O2	-4	.	.	.
CC=Cc1ccc2n(c1=O)C[C@@H]1[C@@H](CO)[C@H](C(=O)NCC3CC3)N(Cc3cccnc3)[C@H]21 (mixture of isomers)	0	.	.	.
CCCc1cc(C(=O)Nc2cnn(Cc3ccc(F)cc3)c2)no1	5	-3	6	8
COc1ccc(-c2nc(-c3ccc(O)cc3O)cs2)cc1OC	28	-1	68*	45
CC(C)(C)c1nnc(NC(=S)Nc2ccccc2)s1	75*	4	41	20
CCc1ccc2c(c1)C1(C(=O)N2)N2CCCC2C(C(=O)c2ccc3ccccc3c2)C12C(=O)Nc1ccccc12 (configuration not stated)	.	-4	65*	40
COc1coc(C(O)CN)cc1=O (configuration not stated)	.	8	17	-7
CCN(C(=O)c1cc2c(=O)n3cccc(C)c3nc2s1)C1CCCCC1	67*	-9	-13	-1
O=S1(=O)c2cccc3cccc(c23)N1Cc1nnc(-c2ccccc2Br)o1	-43	-24	73*	55
CCC(=O)Nc1ccc2c(c1)OC[C@@H](C)N(Cc1cncnc1)C[C@@H](C)[C@@H](OC)CN(C)C2=O	-1	.	.	.
SMILES	esBAF inh	Vif imaging	HSF1 activator	HSF1 inh
Cc1ccc(OCc2ccc(C(=O)Nc3nccs3)o2)cc1	21	1	60*	36
CO[C@H]1CN(C)C(=O)c2cc(NC(=O)C3CCOCC3)ccc2OC[C@@H](C)N(C(=O)c2ccccc2)C[C@H]1C	0	.	.	.
O=C(COC(=O)COc1cccc(Br)c1)Nc1c(Cl)cccc1Cl	.	19	54*	6
Cc1ccc(NC(=O)N2CCc3ccccc3C2)cc1C	61*	-4	-2	8
O=C(NCCc1ccccc1)c1c(O)c2ccccc2[nH]c1=O	50*	5	-12	2
CN(C)C(=O)[C@H]1[C@H](CO)[C@H]2Cn3c(ccc(C4=CCCC4)c3=O)[C@H]2N1Cc1ccccn1	5	.	.	.
CCOc1ccc(N=CC2=C(O)CC(C)(C)CC2=O)cc1	48*	17	22	2
Cc1c(N=C2SCC(=O)N2/N=C/c2ccccc2Cl)c(=O)n(-c2ccccc2)n1C	-10	4	9	5
COc1ccc(NC(=O)N(C)C[C@@H]2Oc3cc(-c4ccc(C)cc4)ccc3S(=O)(=O)N([C@H](C)CO)C[C@@H]2C)cc1	-1	.	.	.
CN1C(=O)c2cc(NC(=O)C3CCCC3)ccc2OC[C@H]2O[C@H](CC(=O)NCC(F)(F)F)CC[C@H]21	6	.	.	.
COc1cccc(-c2nnc(-c3ccco3)o2)c1	.	1	74*	43
O=C(Nc1ccc(N2CCCCC2)c(Cl)c1)c1ccc2c(c1)OCCO2	52*	-14	-57	-46
C=CCn1c(O)c(C2=c3ccccc3=NC2=O)s/c1=N/c1nccs1	-1	88*	15	0
Cc1ccc(S(=O)(=O)NCC(=O)N(CC(=O)NCC2CCCO2)Cc2ccc(Cl)cc2)cc1 (configuration not stated)	1	-14	52*	18
CCCNC(=O)C[C@H]1CC[C@@H]2[C@H](COC[C@H](O)CN2C(=O)c2cc(Cl)cc(Cl)c2)O1	4	.	.	.
Nc1nc(CSC(=S)N2CCCCC2)nc(Nc2ccccc2)n1	.	-3	-85	-81*
COc1ccc(CNC(=O)C[C@H]2C[C@@H]3c4cc(NS(C)(=O)=O)ccc4O[C@@H]3[C@H](CO)O2)cc1	-9	.	.	.
Cc1ccc(S(=O)(=O)Nc2cccc3c2O[C@@H](CN(C)C(=O)Nc2ccc4c(c2)OCO4)[C@H](C)CN([C@H](C)CO)C3=O)cc1	28	.	.	.
Cn1ncc([N+](=O)[O-])c1C(=O)Nc1ccccc1Cl	6	5	-77	-73*
CC=Cc1ccc2n(c1=O)C[C@H]1[C@H](CO)[C@@H](C(=O)NCc3ccccc3)[C@@H]2N1S(C)(=O)=O (mixture of isomers)	6	.	.	.
COC(=O)C[C@@H]1CC[C@H](NS(=O)(=O)c2ccc(OC)cc2)[C@@H](CO)O1	-3	.	.	.
O=C(COc1ccc(Br)cc1Cl)c1ccc[nH]1	74*	-11	27	24
CC(C)C#Cc1cnc2c(c1)C(=O)N([C@@H](C)CO)C[C@H](C)[C@H](CN(C)C(=O)Nc1ccccc1F)O2	-5	.	.	.
O=C(NC(=O)c1cccc(F)c1)OC[C@@H]1CCCN2CCCC[C@H]12	-4	14	-84	-78*
Cc1ccc(/C=C(\C#N)C(=O)NC(C)C)o1	-5	1	-16	-6
SMILES	esBAF inh	Vif imaging	HSF1 activator	HSF1 inh
CCOc1ccccc1CNC(=O)CCn1ccc2cc(S(=O)(=O)N3CCCCC3)ccc21	7	-5	-80	-73*
COc1cc(OC)cc(C(=O)Nc2cccc(-c3ccc(N4CCOCC4)nn3)c2)c1	33	-11	11	5
CCNC(=O)C[C@@H]1CC[C@@H]2[C@@H](COc3ccc(NC(=O)c4ccc(F)cc4)cc3C(=O)N2C)O1	-1	.	.	.
COC(=O)c1ccccc1OCCCOc1ccc(C=O)cc1OC	70*	5	-6	-8
CCOC(=O)c1ccc(NC(=O)CCn2nnc3ccccc32)cc1	15	.	-1	1
COc1ccc(CC(N)c2csc(NC(=O)c3cc(C(C)(C)C)oc3C)n2)cc1 (configuration not stated)	53*	-12	.	.
COc1ccc(NC(=O)c2cc(CN3C(=O)c4ccccc4C3=O)ccc2OC)cn1	4	9	-74	-67*
COc1ccc(C(CNC(=O)c2cccn2C)N2CCOCC2)cc1 (configuration not stated)	57*	-6	.	.
